Assay results as given in a collection of fitness landscapes (doi:10.1016/j.celrep.2020.107928).
Whole data set: some 81,000 sequences, median “one-hybrid fitness for binding NBS DNA” near -0.1, cut for the highest 2% near 0.36. Many of the other results were omitted from the sample, so the highest values are more common in it than they were.

B1: Caulobacter ParB omega fusion; a variant is named by its letters at X, in order, B8GW30 (parent)
chain: MESVVVGEPGMSEGRRGLGRGLSALLGEVDAAPAQAPGEQLGGSREAPIEILQRNPDQPRRTFREEDLEDLSNSIREKGVLQPILVRPSPDTAGEYQIVAGERAWRAAQRAGLKTVPIMVRELDDLAVLEIGIIENVQRADLNVLEEALSYKVLMEKFERTQENIAQTIGKSXSHVANXMRLLXLPDEVQSYLVSGELTAXHARAIAAAADPVALAKQIIEGGLSVRETEALARKAPNLSAGKSKGGRPPRVKDTDTQALESDLSSVLGLDVSIDHRGSTGTLTITYATLEQLDDLCNRLTRGI

Variants of: B1
Assay: one-hybrid fitness for binding NBS DNA (the Noc-binding site; scaled: cognate 1, non-cognate 0); higher = stronger binding
Conditions: with NBS DNA site
Method in brief: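 Bacterial one-hybrid selection in E. coli USO rpoZ- hisB- pyrF- with a HIS3 reporter carrying the site 19 bp from the promoter, screening Caulobacter ParB libraries with four specificity codons randomised (NNS). Cells grew 48 hours at 37°C on M9-minus-histidine plus 0.1 mM IPTG and 5 mM 3-AT. Plasmids before and after selection were Illumina-sequenced, three replicate libraries pooled, and variants under 10 reads dropped. Fitness is the log change in variant-to-wild-type read ratio, rescaled to cognate 1, non-cognate 0.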

| Variant | one-hybrid fitness for binding NBS DNA |
| --- | --- |
| FHAS | ≤ 0.2 |
| ENIG | ≤ 0.2 |
| LRKN | ≤ 0.2 |
| PCWT | ≤ 0.2 |
| QRRA | 0.674 |
| DRRA | ≤ 0.2 |
| QRSA | 0.566 |
| QCIA | 0.25 |
| QCLA | 0.304 |
| QRLA | 0.547 |
| QSSA | ≤ 0.2 |
| QRPA | 0.207 |
| QWRA | ≤ 0.2 |
| QRIA | 0.436 |
| QSLA | ≤ 0.2 |
| QPSA | ≤ 0.2 |
| TTVS | ≤ 0.2 |
| YHRS | ≤ 0.2 |
| YKRY | ≤ 0.2 |
| IDDD | ≤ 0.2 |
| SRTS | ≤ 0.2 |

| Variant | one-hybrid fitness for binding NBS DNA |
| --- | --- |
| TNTI | ≤ 0.2 |
| CWVC | ≤ 0.2 |
| RTKL | ≤ 0.2 |
| CLGT | ≤ 0.2 |
| QREA | 0.288 |
| QRYA | 0.588 |
| QPYA | ≤ 0.2 |
| RATL | ≤ 0.2 |
| AQRI | ≤ 0.2 |
| VVMC | ≤ 0.2 |
| QCCK | ≤ 0.2 |
| QRWK | 0.239 |
| QSCK | ≤ 0.2 |
| QRSK | 0.396 |
| QCHK | ≤ 0.2 |
| QRHK | 0.432 |
| QRPK | ≤ 0.2 |
| QSSK | ≤ 0.2 |
| QCSK | ≤ 0.2 |
| QRCK | 0.388 |
| QSHK | ≤ 0.2 |

| Variant | one-hybrid fitness for binding NBS DNA |
| --- | --- |
| QRRK | 0.747 |
| YTTG | ≤ 0.2 |
| PILC | ≤ 0.2 |
| GPWT | ≤ 0.2 |
| TTST | ≤ 0.2 |
| PSAI | ≤ 0.2 |
| LWNA | ≤ 0.2 |
| HNMG | 0.257 |
| QRYK | 0.381 |
| QCGK | ≤ 0.2 |
| QRIK | 0.213 |
| QRAK | 0.373 |
| QRGK | 0.445 |
| QRDK | ≤ 0.2 |
| QCNK | ≤ 0.2 |
| QRFK | 0.295 |
| QRNK | 0.488 |
| QCAK | ≤ 0.2 |
| QREK | ≤ 0.2 |
| QSGK | ≤ 0.2 |
| TYVS | ≤ 0.2 |

| Variant | one-hybrid fitness for binding NBS DNA |
| --- | --- |
| MKIS | ≤ 0.2 |
| KICD | ≤ 0.2 |
| FCSG | ≤ 0.2 |
| FRQA | ≤ 0.2 |
| QCQK | ≤ 0.2 |
| QRQK | 0.365 |
| QSQK | ≤ 0.2 |
| GCRT | ≤ 0.2 |
| QNRT | 0.292 |
| QCRT | 0.857 |
| QSYT | 0.347 |
| QCYT | 0.503 |
| GPRT | 0.369 |
| QSRT | 0.723 |
| QPYT | ≤ 0.2 |
| GPYT | ≤ 0.2 |
| QNYT | ≤ 0.2 |
| QPRT | ≤ 0.2 |
| VDRR | ≤ 0.2 |
| QPAL | ≤ 0.2 |
| PSKA | ≤ 0.2 |
